Source: PubChem BioAssay (Tox21)
Records with an inconclusive call do not appear. Activity calls are given as the source filed them. Unless noted, the call rests on the fitted dose curve; in most records, active means well fitted curve in the direction sought with a large enough effect in the repeat runs; inconclusive means weak or mixed curves; inactive means no such curve, though single readings can be large; an effect the other way counts as inactive or inconclusive.

Columns and labels:
[1] = biological target: Thyrotropin receptor (Homo sapiens) (UniProt P16473); test: qHTS assay to identify small molecule antagonists of the thyroid stimulating hormone receptor (TSHR) signaling pathway (AID 1259385; calls by dose curve; further: nearly all actives have a fitted effect of over 20% in size)
Sequence of Thyrotropin receptor (Homo sapiens) (P16473 whole entry, looked up): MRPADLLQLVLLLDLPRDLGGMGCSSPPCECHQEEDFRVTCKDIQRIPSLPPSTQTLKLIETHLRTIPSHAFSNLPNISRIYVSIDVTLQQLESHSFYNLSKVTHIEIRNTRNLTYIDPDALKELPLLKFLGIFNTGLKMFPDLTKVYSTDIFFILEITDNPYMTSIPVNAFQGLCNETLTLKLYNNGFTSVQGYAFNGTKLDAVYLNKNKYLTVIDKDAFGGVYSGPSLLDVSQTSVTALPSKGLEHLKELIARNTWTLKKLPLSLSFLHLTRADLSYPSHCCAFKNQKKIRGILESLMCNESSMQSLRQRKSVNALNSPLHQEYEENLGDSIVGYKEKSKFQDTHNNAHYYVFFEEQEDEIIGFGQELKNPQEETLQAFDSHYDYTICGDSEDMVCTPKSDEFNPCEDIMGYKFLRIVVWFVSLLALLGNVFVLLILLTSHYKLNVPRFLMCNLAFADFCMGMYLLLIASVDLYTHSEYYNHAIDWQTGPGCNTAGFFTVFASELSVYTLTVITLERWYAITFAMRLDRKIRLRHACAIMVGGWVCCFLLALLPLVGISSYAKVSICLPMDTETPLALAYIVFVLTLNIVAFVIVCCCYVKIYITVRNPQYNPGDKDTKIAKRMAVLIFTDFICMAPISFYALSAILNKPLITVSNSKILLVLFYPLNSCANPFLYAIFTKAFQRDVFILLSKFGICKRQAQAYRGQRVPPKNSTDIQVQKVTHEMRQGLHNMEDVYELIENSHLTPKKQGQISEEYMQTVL
How it was run: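 Antagonist mode: compound-treated TSHR-expressing HEK293 cells were stimulated with 1.5 ng/mL TSH (final) in presence of Ro20-1724 for 30 min at RT. HTRF cAMP detection after 1 h; each compound tested at 15 concentrations, triplicate.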

[2] = qHTS assay to identify small molecule agonists of the estrogen receptor alpha (ER-alpha) signaling pathway in the presence of an antagonist - cell viability counter screen (AID 1259386);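 further: series mostly up to about 92 µM; cells exposed to compounds for 22 h at 37 °C before the viability read; nearly all actives have a fitted effect of over 30% in size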
How it was run: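 Using estrogen-depleted VM7Luc4E2 cells, the 15-concentration compound series was applied together with 10.0nM ICI-182,780 and incubated 22hr at 37C/5% CO2. Cell viability was then scored by CellTiter-Fluor.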

[3] = biological target: Progesterone receptor (Homo sapiens) (UniProt P06401); test: qHTS assay to identify small molecule agonists of the progesterone receptor (PR) signaling pathway (AID 1346784; calls by dose curve; further: nearly all actives have a fitted effect of over 30% in size)
Sequence of Progesterone receptor (Homo sapiens) (P06401 whole entry, looked up): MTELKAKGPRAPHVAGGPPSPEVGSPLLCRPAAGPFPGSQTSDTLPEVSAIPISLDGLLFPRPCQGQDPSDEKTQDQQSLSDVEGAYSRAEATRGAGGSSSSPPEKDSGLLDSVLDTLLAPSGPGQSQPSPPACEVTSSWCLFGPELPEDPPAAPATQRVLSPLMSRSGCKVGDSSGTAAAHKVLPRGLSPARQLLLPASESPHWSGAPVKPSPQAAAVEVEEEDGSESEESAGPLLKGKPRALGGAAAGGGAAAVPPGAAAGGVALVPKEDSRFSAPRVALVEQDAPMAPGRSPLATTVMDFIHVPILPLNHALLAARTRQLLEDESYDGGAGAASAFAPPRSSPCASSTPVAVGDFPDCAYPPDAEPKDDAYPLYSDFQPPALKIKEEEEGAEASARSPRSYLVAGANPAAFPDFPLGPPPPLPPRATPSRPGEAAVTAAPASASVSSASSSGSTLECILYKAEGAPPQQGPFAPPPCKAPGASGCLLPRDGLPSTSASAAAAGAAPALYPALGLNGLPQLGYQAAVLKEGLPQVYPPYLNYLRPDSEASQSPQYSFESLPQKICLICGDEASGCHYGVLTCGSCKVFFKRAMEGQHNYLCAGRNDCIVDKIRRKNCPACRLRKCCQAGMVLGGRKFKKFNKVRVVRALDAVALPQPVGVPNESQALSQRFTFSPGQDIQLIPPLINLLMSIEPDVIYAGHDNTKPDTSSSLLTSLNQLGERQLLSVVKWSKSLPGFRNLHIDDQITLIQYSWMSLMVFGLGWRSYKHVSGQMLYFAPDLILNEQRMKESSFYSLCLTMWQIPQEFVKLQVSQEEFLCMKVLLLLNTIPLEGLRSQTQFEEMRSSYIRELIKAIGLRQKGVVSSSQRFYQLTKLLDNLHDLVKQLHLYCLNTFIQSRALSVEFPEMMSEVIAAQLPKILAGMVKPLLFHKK
How it was run: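 Seed PR-UAS-bla HEK 293T cells (2% charcoal-stripped FBS), incubate 6 hr at 37C; add compounds in DMSO, 16 hr at 37C; add LiveBLAzer B/G substrate, 2 hr RT; read fluorescence intensity.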

[4] = biological target: Progesterone receptor (Homo sapiens) (UniProt P06401); test: qHTS assay to identify small molecule antagonists of the progesterone receptor (PR) signaling pathway (AID 1346795; active means well fitted inhibition curve with a large enough effect in the signal ratio in the repeat runs, not every such curve was filed as active; the % refers to the signal ratio)
How it was run: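 Screening used a GripTite HEK293T line with PR-responsive UAS-beta-lactamase. Cells were challenged with compound in the presence of 1 nM R5020 final for 16 hr at 37C; B/G FRET substrate, 2 hr room temperature, fluorescence.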

[5] = qHTS assay to identify small molecule antagonists of the progesterone receptor (PR) signaling pathway - cell viability counter screen (AID 1346798); further: series mostly up to about 92 µM; nearly all actives have a fitted effect of over 50% in size
How it was run: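 Measures cytotoxicity in parallel with the PR antagonist reporter read: HEK293T PR-UAS-bla cells get compound and R5020 for 16 hr, and remaining viable cells are quantified by CellTiter-Glo luminescence.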

[6] = qHTS assay to identify small molecule agonists of the progesterone receptor (PR) signaling pathway - cell viability counter screen (AID 1346799; calls by dose curve; further: nearly all actives have a fitted effect of over 45% in size)
How it was run: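 Using the same plates as the PR reporter screen, HEK293T PR-UAS-bla cells received compounds for 16 hr at 37C and were then lysed with CellTiter-Glo; luminescence was read 30 min later at room temperature.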

[7] = qHTS assay to identify small molecule antagonists of the TGF-beta/Smad signaling pathway - cell viability counter screen (AID 1346824); further: nearly all actives have a fitted effect of over 50% in size
How it was run: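 Cytotoxicity counter-screen run in the same wells as the beta-lactamase Smad reporter read: CellTiter-Glo luminescence after 30 min at room temperature. HEK 293T SBE-bla cells had 5 hr compound exposure at 37 C with TGF-beta1 (0.25 ng/mL stock).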

[8] = qHTS assay to identify small molecule agonists of the TGF-beta/Smad signaling pathway - cell viability counter screen (AID 1346829); further: top concentration of the series differs between compounds; nearly all actives have a fitted effect of over 45% in size
How it was run: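 HEK 293T SBE-bla line, 5 hr compound exposure at 37 C, multiplexed CellTiter-Glo viability read by luminescence.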

[9] = qHTS assay to identify small molecule agonists of the TGF-beta/Smad signaling pathway (AID 1346859; active means well fitted activation curve with a large enough effect in the signal ratio in the repeat runs, not every such curve was filed as active; the % refers to the signal ratio; further: series mostly up to about 77 µM)
How it was run: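 Beta-lactamase reporter activity downstream of Smad binding elements was measured in stably transfected HEK 293T cells; compounds were incubated for 5 hr, substrate for 2 hr at room temperature.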

[10] = biological target: Thyrotropin-releasing hormone receptor (Homo sapiens) (UniProt P34981); test: qHTS assay to identify small molecule antagonists of the thyrotropin-releasing hormone receptor (TRHR) signaling pathway (AID 1346877; active means well fitted inhibition curve with a large enough effect in the repeat runs, not every such curve was filed as active; further: series mostly up to about 51 µM)
Sequence of Thyrotropin-releasing hormone receptor (Homo sapiens) (P34981 whole entry, looked up): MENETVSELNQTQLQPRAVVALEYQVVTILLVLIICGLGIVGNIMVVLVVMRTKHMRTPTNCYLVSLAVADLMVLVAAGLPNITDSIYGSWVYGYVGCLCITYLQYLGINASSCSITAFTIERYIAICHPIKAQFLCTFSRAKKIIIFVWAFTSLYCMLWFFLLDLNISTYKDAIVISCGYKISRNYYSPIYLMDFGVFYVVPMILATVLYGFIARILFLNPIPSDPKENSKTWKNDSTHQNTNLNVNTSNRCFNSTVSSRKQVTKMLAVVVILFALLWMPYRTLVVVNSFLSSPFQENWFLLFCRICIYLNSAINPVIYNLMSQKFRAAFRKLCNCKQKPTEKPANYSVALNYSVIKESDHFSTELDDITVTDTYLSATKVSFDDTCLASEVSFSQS
How it was run: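 Calcium signal in dye-loaded TRHR/HEK293 cells; compounds added 5 min before TRH (1 nM final); fluorescence monitored 3 min at 1 s steps.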

[11] = biological target: Thyrotropin-releasing hormone receptor (Homo sapiens) (UniProt P34981); test: qHTS assay to identify small molecule agonists of the thyrotropin-releasing hormone receptor (TRHR) signaling pathway (AID 1346891; calls by dose curve;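 further: HEK293 cells expressing TRHR with calcium dye readout; series mostly up to about 58 µM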)
How it was run: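 Overnight-plated (18 h, 37 °C, 5% CO2) TRHR-Hek293 cells; 2 h calcium dye at 37 °C; compound in DMSO; 3-min kinetic fluorescence read.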

[12] = Human pregnane X receptor (PXR) small molecule agonists, qHTS cell viability counter screen (AID 1346977); further: nearly all actives have a fitted effect of over 50% in size
How it was run: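 After a 5hr pre-incubation, PXR-Luc HepG2 cells received compounds plus positive control in DMSO and were kept 24hr at 37C. Cell viability was quantified by fluorescence from CellTiter-Fluor added for the final hour.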

[13] = Caspase-3/7 induction in HepG2 cells by small molecules, qHTS assay (AID 1346978); further: nearly all actives have a fitted effect of over 15% in size
How it was run: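 Caspase-3/7 induction was measured by Caspase-Glo 3/7 luminescence (30 min, room temperature) after a 17 hr compound exposure of wild-type HepG2 cells seeded at 2,000 per well and pre-incubated 5 hr.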

[14] = Caspase-3/7 induction in CHO-K1 cells by small molecules, qHTS cell viability counter screen (AID 1346979); further: nearly all actives have a fitted effect of over 35% in size
How it was run: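 Multiplexed with Caspase-Glo 3/7 in CHO-K1 cells, this counter screen added CellTiter-Fluor after 16hr of compound exposure and recorded fluorescence 1hr later.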

[15] = Caspase-3/7 induction in CHO-K1 cells by small molecules, qHTS assay (AID 1346980); further: nearly all actives have a fitted effect of over 15% in size
How it was run: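 Luminescent Caspase-Glo 3/7 read (30min, room temperature) quantified apoptosis induction. Cells were wild-type CHO-K1, treated with compound for 17hr at 37 C and 5% CO2.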

[16] = Caspase-3/7 induction in HepG2 cells by small molecules, qHTS cell viability counter screen (AID 1346981); further: series mostly up to about 92 µM; nearly all actives have a fitted effect of over 30% in size
How it was run: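 After a 5-hr attachment period at 37 C and 5% CO2, wild-type HepG2 cells received compounds in DMSO. Sixteen hours later CellTiter-Fluor was dispensed and the fluorescent signal quantified after a further hour.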

[17] = biological target: Nuclear receptor subfamily 1 group I member 2 (Homo sapiens) (UniProt O75469); test: Human pregnane X receptor (PXR) small molecule agonists, qHTS assay (AID 1346982); further: nearly all actives have a fitted effect of over 35% in size
Sequence of Nuclear receptor subfamily 1 group I member 2 (Homo sapiens) (O75469 whole entry, looked up): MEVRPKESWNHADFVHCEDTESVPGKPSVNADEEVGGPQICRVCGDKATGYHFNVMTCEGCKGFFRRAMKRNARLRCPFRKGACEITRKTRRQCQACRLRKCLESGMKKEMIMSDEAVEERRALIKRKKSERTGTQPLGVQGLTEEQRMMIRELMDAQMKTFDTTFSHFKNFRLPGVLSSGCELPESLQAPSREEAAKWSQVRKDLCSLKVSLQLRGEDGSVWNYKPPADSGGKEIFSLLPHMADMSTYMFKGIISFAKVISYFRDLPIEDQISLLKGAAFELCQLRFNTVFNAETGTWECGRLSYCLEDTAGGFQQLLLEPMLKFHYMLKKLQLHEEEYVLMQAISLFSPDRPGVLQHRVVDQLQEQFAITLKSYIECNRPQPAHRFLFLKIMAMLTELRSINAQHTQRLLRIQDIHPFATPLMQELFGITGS
How it was run: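 Tox21 qHTS; PXR-Luc HepG2; compounds pinned from DMSO; 24 hr, 37 C; ONE-Glo luciferase detection, 30 min room temperature.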

[18] = biological target: Nuclear receptor subfamily 1 group I member 2 (Homo sapiens) (UniProt O75469); test: Human pregnane X receptor (PXR) activation by small molecules, qHTS assay (AID 1346985); further: nearly all actives have a fitted effect of over 40% in size
How it was run: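 DPX-2 cells (HepG2 co-transfected with a PXR response element and a CYP3A4-promoter luciferase construct) were seeded at 2,000 per well, rested 5 hr at 37C, then exposed to DMSO-dissolved compounds for 24 hr. Activation was read as luciferase luminescence.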

[19] = biological target: Nuclear receptor subfamily 1 group I member 2 (Homo sapiens) (UniProt O75469); test: CYP3A4 induction through human pregnane X receptor (PXR) by small molecules, qHTS assay (AID 1346984); further: nearly all actives have a fitted effect of over 40% in size
How it was run: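 Cells (DPX-2; HepG2 with PXR element plus CYP3A4-promoter luciferase) settled 5hr, then were treated 24hr at 37C. A 3hr, 3uM-final Luciferin-IPA step preceded luminescence measurement with One-Glo.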
On the % scale 0 is the no-effect control and ±100 the full control effect.

C[C@H](N)[C@H](O)c1cccc(O)c1
inactive: outcome [1] | Potency [2] | Potency [3] | Potency [4] | Potency [5] | Potency [6] | outcome [7] | outcome [8] | outcome [9] | outcome [10] | outcome [11] | Potency [12] | Potency [13] | Potency [14] | outcome [15] | Potency [16] | Potency [17] | Potency [18]

CC(=C(CCOC(=O)C(C)C)SSC(CCOC(=O)C(C)C)=C(C)N(C=O)Cc1cnc(C)nc1N)N(C=O)Cc1cnc(C)nc1N
inactive: outcome [1] | Potency [2] | Potency [3] | Potency [4] | Potency [5] | Potency [6] | outcome [7] | outcome [8] | outcome [9] | outcome [11] | Potency [12] | Potency [13] | Potency [14] | outcome [15] | Potency [16] | Potency [17] | Potency [19] | Potency [18]

CCOC(=O)[C@H](CCc1ccccc1)N[C@@H](C)C(=O)N1C(=O)N(C)C[C@H]1C(=O)O
inactive: outcome [1] | Potency [2] | Potency [3] | Potency [4] | Potency [5] | Potency [6] | outcome [7] | outcome [8] | outcome [9] | outcome [11] | Potency [12] | Potency [13] | outcome [15] | Potency [16] | Potency [19] | Potency [18]

Cc1cc(NC(=O)C2=C(O)c3ccccc3S(=O)(=O)N2C)no1
inactive: outcome [1] | Potency [2] | Potency [3] | Potency [4] | Potency [5] | Potency [6] | outcome [7] | outcome [8] | outcome [9] | outcome [10] | outcome [11] | Potency [13] | Potency [14] | Potency [16]

O=C(O)c1ccc(Cl)cc1Cl
inactive: outcome [1] | Potency [2] | Potency [3] | Potency [4] | Potency [5] | Potency [6] | outcome [7] | outcome [8] | outcome [9] | outcome [11] | Potency [12] | Potency [13] | Potency [14] | outcome [15] | Potency [16] | Potency [17]

O=S(O)(O)=S
inactive: activity change, negative = inhibition [1] 2.15% [at 8.39 µM] | activity change, negative = cytotoxicity [2] 1.38% [at 8.39 µM] | activation [3] -0.0718% [at 8.39 µM] | activity change, negative = inhibition [4] 2.55% [at 8.39 µM] | activity change, negative = cytotoxicity [5] 5.98% [at 8.39 µM] | activity change, negative = cytotoxicity [6] -1.49% [at 8.39 µM] | viability change, negative = cytotoxic [7] -0.132% [at 6.97 µM] | activity change, negative = cytotoxicity [8] 1.63% [at 6.97 µM] | activation [9] 3.3% [at 6.97 µM] | activity, negative = inhibition [10] 1.85% [at 4.65 µM] | activation [11] 0.644% [at 5.23 µM] | activity change, negative = cytotoxicity [12] -0.159% [at 8.39 µM] | caspase activation [13] 0.115% [at 8.39 µM] | activity change, negative = cytotoxicity [14] 4.08% [at 8.39 µM] | caspase-3/7 activation [15] 0.413% [at 8.39 µM] | activity change, negative = cytotoxicity [16] -0.702% [at 8.39 µM] | activation [17] 4.46% [at 8.39 µM]

CC1COc2ccccc2N1 (configuration not stated)
inactive: outcome [1] | Potency [2] | Potency [3] | Potency [4] | Potency [5] | Potency [6] | outcome [8] | outcome [9] | outcome [10] | outcome [11] | Potency [13] | Potency [14] | outcome [15] | Potency [16] | Potency [17]

O=C(O)Cc1ccc(Cl)cc1Cl
inactive: outcome [1] | Potency [2] | Potency [3] | Potency [4] | Potency [5] | Potency [6] | outcome [7] | outcome [9] | outcome [10] | outcome [11] | Potency [13] | Potency [14] | Potency [16]
